Test results from PubChem BioAssay.
The source made the active and inactive calls. Unless noted, how the calls were made is not given here.

What was measured:
[1] = anti-His antibody binders, primary screen, artefact control for SMM control protein annotation, biochemical, small-molecule microarray, 635 nm fluorescence (AID 1128); settings: anti-His Alexa647 antibody binding, higher = more signal;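 further: score merges feature fluorescence with signal-to-noise for each printed compound spot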
[2] = tested on: Human papillomavirus type 1a E7 protein (residues 1-88); assay: HPV1a E7 small-molecule binders, primary screen, biochemical, small-molecule microarray, residues 1-88, 635 nm (AID 1129); settings: small-molecule microarray binding, fluorescence 635 nm; higher = more signal
[3] = biological target: Focal adhesion kinase 1 (Homo sapiens) (UniProt Q05397); assay: small-molecule microarray binders of FAK, primary screen, biochemical, 635/667 nm fluorescence, BSA, DTT (AID 1130); settings: PTK2 binding, 635 nm fluorescence, higher = more signal;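 further: composite of spot emission at 667 nm and signal to noise over triplicate slides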
[4] = tested on: Fibrinogen (Alexa647-labelled); assay: fibrinogen binders on compound microarrays, profiling panel, artefact control for SMM control-protein annotation, biochemical, small-molecule microarray, 635/667 nm fluorescence (AID 1131); settings: fibrinogen-A647 binding fluorescence, higher = more signal;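 further: z-score merges 667 nm fluorescence with per-spot signal-to-noise over triplicate slides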
[5] = biological target: Follistatin (Homo sapiens) (UniProt P19883); assay: follistatin binders on small-molecule microarrays, primary screen, biochemical, small-molecule microarray, 635/667 nm fluorescence (AID 1132); settings: FST binding, 635 nm fluorescence, higher = more signal
[6] = biological target: Fibroblast growth factor 2 (Homo sapiens) (UniProt P09038); assay: FGF2 binders on small-molecule microarrays, primary screen, biochemical, small-molecule microarray, 635/667 nm fluorescence (AID 1133); settings: small-molecule microarray binding, FGF2, fluorescence 635/667; higher = more signal
[7] = mitochondrial membrane potential change in A549 cells, profiling panel, cell-based, JC-1 fluorescence, basal, 24 h, 100 nL (AID 1138); settings: higher = more signal;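 further: A549 lung adenocarcinoma cells under basal conditions with no added stimulus; test concentration not given here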
Lefty1 = Lefty1 binders on small-molecule microarrays, primary screen, biochemical, small-molecule microarray, 635/667 nm fluorescence (AID 1139); settings: small-molecule microarray binding, fluorescence 635/667; higher = more signal
[8] = tested on: wheat germ agglutinin (Triticum aestivum), Alexa647-labelled; assay: wheat germ agglutinin binders on compound microarrays, profiling panel, artefact control for SMM control-protein annotation, biochemical, small-molecule microarray, 635/667 nm fluorescence (AID 1140); settings: WGA-A647 binding, 635 nm fluorescence, higher = more signal;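 further: score merges 667 nm feature emission with signal to noise over triplicate slides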
[9] = biological target: Luciferin 4-monooxygenase (Photinus pyralis) (UniProt P08659); assay: firefly luciferase enzyme inhibitors, primary screen, biochemical, luminescence, purified enzyme, 2006 set (AID 1141); settings: SteadyGlo luminescence, 30 min, higher = more signal, called active from +8 up or from −8 down;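 further: cell-free assay with purified firefly luciferase at 100 ng per well in PBS; test concentration not given here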
[10] = tested on: Wnt5a (protein binding on small-molecule microarray); assay: Wnt5a binders on small-molecule microarray, primary screen, biophysical, 635/667 nm fluorescence (AID 1142); settings: 635 nm fluorescence, higher = more signal;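 further: fluorescence read at 667 nm with signal to noise per printed feature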
[11] = cell viability in Huh7 cells, primary screen, cytotoxicity control for HCV replication inhibitor project, CellTiter-Glo luminescence, basal, 48 h (AID 1143); settings: Huh7 HCV replicon, higher = more signal, called active from +8 up or from −8 down;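 further: Huh7 hepatoma cells carrying a hepatitis C replication reporter with no stimulus; test concentration not given here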
[12] = P. aeruginosa biofilm formation inhibitors, primary screen, PAO1 strain, BacTiter-Glo luminescence, LB-PBS (AID 1144); settings: 12 h, higher = more signal
[13] = CREB reporter modulators without forskolin, primary screen, cell-based, PC12, CRE-LacZ reporter, unstimulated (AID 1145); settings: no forskolin, luminescence, 4.5 h, higher = more signal, called active from +8 up or from −8 down
[14] = CREB reporter modulators under forskolin, primary screen, cell-based, PC12, CRE-LacZ reporter, forskolin-stimulated (AID 1146); settings: luminescence, 4.5 h, higher = more signal, called active from +8 up or from −8 down;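 further: PC12 cells with 6xCRE LacZ reporter stimulated by forskolin 10 µM; beta-galactosidase reporter signal reflecting CREB driven transcription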
[15] = biological target: Streptavidin (Streptomyces avidinii) (UniProt P22629); assay: streptavidin binders on small-molecule microarray, primary screen, artefact control for SMM compound annotation, biophysical, 635/667 nm fluorescence (AID 1147); settings: streptavidin binding, higher = more signal;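 further: signal reflects streptavidin binding to arrayed compounds as a control protein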
[16] = small-molecule binders of probe aInhba, primary screen, biochemical, small-molecule microarray, 635/667 nm fluorescence (AID 1148); settings: higher = more signal;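 further: score merges 667nm spot fluorescence with signal-to-noise for antibody binding to printed compounds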
Torsin-1A (Homo sapiens) [17] = biological target: Torsin-1A (Homo sapiens) (UniProt O14656); assay: torsin A binders from cell lysate, primary screen, small-molecule microarray, wild-type, 635/667 nm (AID 1149); settings: COS7 hTOR1A-WT lysate, 635 nm fluorescence, higher = more signal
Torsin-1A (Homo sapiens) [18] = biological target: Torsin-1A (Homo sapiens) (UniProt O14656); assay: small-molecule binders of mutant TOR1A in lysate, primary screen, cell lysate, small-molecule microarray, COS7 lysate, 635/667 nm fluorescence (AID 1150); settings: COS7 hTOR1A mutant lysate, 635 nm fluorescence, higher = more signal;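 further: score pools 667 nm emission and signal to noise measuring lysate protein binding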
[19] = tested on: Sonic hedgehog protein (Shh); assay: small-molecule binders of Shh protein, primary screen, biochemical, small-molecule microarray, 635/667 nm fluorescence (AID 1151); settings: small-molecule microarray binding, 635 nm fluorescence; higher = more signal;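 further: Shh protein binding to compounds spotted on small-molecule microarray slides; score combines spot fluorescence intensity with signal-to-noise across triplicate slides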

Focal adhesion kinase 1 (Homo sapiens), sequence (Q05397 whole entry, looked up): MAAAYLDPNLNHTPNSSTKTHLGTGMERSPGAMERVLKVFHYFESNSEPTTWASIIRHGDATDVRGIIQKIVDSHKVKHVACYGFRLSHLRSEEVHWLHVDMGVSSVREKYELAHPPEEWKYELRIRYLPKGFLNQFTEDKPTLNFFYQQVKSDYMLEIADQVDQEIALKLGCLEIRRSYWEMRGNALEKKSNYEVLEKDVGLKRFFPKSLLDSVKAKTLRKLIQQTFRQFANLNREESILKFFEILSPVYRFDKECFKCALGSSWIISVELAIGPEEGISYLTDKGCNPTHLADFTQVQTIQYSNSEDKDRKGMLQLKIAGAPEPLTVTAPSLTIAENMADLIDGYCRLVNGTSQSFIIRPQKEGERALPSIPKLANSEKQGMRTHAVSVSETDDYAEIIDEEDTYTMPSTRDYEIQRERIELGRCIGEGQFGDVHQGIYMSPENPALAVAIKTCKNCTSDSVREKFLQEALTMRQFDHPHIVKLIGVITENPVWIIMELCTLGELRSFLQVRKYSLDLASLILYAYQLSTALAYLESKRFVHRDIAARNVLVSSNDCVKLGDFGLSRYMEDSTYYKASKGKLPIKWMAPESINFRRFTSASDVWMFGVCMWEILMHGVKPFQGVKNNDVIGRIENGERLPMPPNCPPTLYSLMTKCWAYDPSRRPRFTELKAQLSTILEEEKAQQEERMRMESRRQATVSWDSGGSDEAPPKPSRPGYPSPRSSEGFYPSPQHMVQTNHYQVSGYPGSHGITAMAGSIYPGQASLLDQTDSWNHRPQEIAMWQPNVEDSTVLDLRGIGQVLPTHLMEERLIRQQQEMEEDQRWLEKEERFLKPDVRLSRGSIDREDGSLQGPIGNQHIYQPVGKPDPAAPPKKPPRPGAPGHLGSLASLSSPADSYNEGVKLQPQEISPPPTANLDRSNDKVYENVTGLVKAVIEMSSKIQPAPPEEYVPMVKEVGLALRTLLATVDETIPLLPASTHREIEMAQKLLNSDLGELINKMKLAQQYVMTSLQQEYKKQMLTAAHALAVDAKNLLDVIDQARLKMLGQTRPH
Luciferin 4-monooxygenase (Photinus pyralis), sequence (P08659 whole entry, looked up): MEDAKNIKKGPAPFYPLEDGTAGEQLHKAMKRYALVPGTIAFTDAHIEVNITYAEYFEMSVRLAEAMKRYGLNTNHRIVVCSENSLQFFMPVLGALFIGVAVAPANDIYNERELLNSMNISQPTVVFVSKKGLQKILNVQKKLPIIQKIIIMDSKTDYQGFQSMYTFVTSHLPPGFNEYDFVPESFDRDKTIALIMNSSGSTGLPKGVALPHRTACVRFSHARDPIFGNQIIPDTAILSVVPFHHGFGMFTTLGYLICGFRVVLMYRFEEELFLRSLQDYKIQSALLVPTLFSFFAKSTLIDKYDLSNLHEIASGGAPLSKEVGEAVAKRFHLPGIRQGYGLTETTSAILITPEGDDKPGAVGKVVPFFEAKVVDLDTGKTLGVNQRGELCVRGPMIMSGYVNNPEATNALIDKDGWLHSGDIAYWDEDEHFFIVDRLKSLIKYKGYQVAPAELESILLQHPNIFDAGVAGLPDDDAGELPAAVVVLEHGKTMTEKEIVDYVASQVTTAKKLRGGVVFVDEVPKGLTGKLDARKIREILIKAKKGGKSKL
Streptavidin (Streptomyces avidinii), sequence (P22629 whole entry, looked up): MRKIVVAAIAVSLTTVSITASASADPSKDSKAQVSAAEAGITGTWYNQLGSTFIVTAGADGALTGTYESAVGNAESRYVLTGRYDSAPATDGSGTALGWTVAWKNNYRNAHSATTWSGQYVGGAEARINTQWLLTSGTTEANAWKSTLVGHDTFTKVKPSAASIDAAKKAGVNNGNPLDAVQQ
Fibroblast growth factor 2 (Homo sapiens), sequence (P09038 whole entry, looked up): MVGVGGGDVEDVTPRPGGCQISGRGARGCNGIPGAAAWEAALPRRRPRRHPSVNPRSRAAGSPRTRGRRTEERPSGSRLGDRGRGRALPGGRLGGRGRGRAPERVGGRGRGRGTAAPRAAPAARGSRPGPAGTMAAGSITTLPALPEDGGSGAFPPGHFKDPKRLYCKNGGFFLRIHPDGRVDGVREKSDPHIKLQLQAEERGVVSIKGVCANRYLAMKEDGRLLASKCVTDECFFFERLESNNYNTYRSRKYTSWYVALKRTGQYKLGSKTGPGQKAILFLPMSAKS
Torsin-1A (Homo sapiens), sequence (O14656 whole entry, looked up): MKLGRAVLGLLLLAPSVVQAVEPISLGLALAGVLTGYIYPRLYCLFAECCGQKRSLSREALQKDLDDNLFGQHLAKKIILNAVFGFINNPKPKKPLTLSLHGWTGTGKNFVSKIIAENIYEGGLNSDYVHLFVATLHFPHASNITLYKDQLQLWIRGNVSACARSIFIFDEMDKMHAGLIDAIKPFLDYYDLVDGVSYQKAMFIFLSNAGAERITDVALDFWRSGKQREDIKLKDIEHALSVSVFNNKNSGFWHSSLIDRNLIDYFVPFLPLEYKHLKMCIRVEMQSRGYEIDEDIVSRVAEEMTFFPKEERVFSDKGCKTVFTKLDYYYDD
Follistatin (Homo sapiens), sequence (P19883 whole entry, looked up): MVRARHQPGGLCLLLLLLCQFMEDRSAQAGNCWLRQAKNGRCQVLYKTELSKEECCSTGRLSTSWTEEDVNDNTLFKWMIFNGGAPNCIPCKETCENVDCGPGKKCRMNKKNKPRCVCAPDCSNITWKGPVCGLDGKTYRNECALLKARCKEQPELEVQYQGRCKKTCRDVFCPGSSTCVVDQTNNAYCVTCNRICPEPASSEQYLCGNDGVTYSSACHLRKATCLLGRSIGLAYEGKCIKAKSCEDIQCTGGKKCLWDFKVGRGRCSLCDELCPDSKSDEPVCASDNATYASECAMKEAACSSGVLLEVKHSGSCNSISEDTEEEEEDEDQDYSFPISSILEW

NC(=O)NCC#Cc1ccc2c(c1)[C@]1(C(=O)N2)[C@H](C(=O)Nc2nc3ccccc3s2)[C@H]2C(=O)O[C@H](c3ccccc3)[C@H](c3ccccc3)N2[C@@H]1c1ccc(OCCO)cc1
composite z-score [1]: -0.497
composite z-score [2]: 0.094
composite z-score [3]: 0.268
composite z-score [4]: -0.3
composite z-score [5]: 1.37
composite z-score [6]: 0.746
z-score [7]: -2.21
composite z-score (Lefty1): -0.276
composite z-score [8]: 0.441
z-score [9]: -1.96 (inactive)
composite z-score [10]: 0.262
z-score [11]: 0.378 (inactive)
z-score [12]: -1.02 (inactive)
z-score [13]: 0.182 (inactive)
z-score [14]: -0.199 (inactive)
composite z-score [15]: 1.11
composite z-score [16]: 0.264
composite z-score (Torsin-1A (Homo sapiens) [17]): -0.657
composite z-score (Torsin-1A (Homo sapiens) [18]): -0.628
composite z-score [19]: 0.287

Cc1ccc(F)cc1S(=O)(=O)N[C@@H]1CCN(Cc2ccc3c(c2)OCO3)C1
composite z-score [1]: -0.146
composite z-score [2]: -0.844
composite z-score [3]: -0.226
composite z-score [4]: 0.125
composite z-score [5]: 0.491
composite z-score [6]: 0.279
z-score [7]: 1.32
composite z-score (Lefty1): 0.236
composite z-score [8]: -0.0476
z-score [9]: -0.391 (inactive)
composite z-score [10]: -0.212
z-score [11]: -1.51 (inactive)
z-score [12]: -0.455 (inactive)
z-score [13]: 1.22 (inactive)
z-score [14]: -0.714 (inactive)
composite z-score [15]: -0.194
composite z-score [16]: -0.128
composite z-score (Torsin-1A (Homo sapiens) [17]): 0.241
composite z-score (Torsin-1A (Homo sapiens) [18]): 0.0733
composite z-score [19]: -0.0547

COC(=O)C1=CC(CCCO)=CC(C2CC2)N(Cc2cccc(OC(F)(F)F)c2)C=C1C(=O)OC (stereo not given)
composite z-score [1]: 1
composite z-score [2]: 0.846
composite z-score [3]: 1.03
composite z-score [4]: 0.884
composite z-score [5]: 0.0058
composite z-score [6]: -0.653
z-score [7]: 1.1
composite z-score (Lefty1): 0.126
composite z-score [8]: 0.824
z-score [9]: 0.189 (inactive)
composite z-score [10]: 0.172
z-score [11]: -1.15 (inactive)
z-score [12]: -0.393 (inactive)
z-score [13]: -0.0243 (inactive)
z-score [14]: 0.969 (inactive)
composite z-score [15]: 0.307
composite z-score [16]: 0.0711
composite z-score (Torsin-1A (Homo sapiens) [17]): -0.38
composite z-score (Torsin-1A (Homo sapiens) [18]): 0.497
composite z-score [19]: -0.153

CCCCC(O)C1C=CC2C(=O)NC(=O)C2N1Nc1ccccn1 (stereo not given)
composite z-score [1]: 1.12
composite z-score [2]: 0.0748
composite z-score [3]: 0.205
composite z-score [4]: -0.796
composite z-score [5]: -0.117
composite z-score [6]: 0.256
z-score [7]: -0.0561
composite z-score (Lefty1): -0.0094
composite z-score [8]: 0.135
z-score [9]: -0.407 (inactive)
composite z-score [10]: -0.0034
z-score [11]: 0.294 (inactive)
z-score [12]: -0.314 (inactive)
z-score [13]: -0.133 (inactive)
z-score [14]: 0.438 (inactive)
composite z-score [15]: 0.0033
composite z-score [16]: 0.0225
composite z-score (Torsin-1A (Homo sapiens) [17]): 0.477
composite z-score (Torsin-1A (Homo sapiens) [18]): 0.203
composite z-score [19]: -0.432

COc1ccc([Si](C)(C)[C@H]2[C@H](CCn3cc([C@H](O)c4ccccc4)nn3)O[C@@]3(C(=O)N(c4ccccc4)c4ccccc43)[C@@H]2C)cc1
composite z-score [1]: 0.448
composite z-score [2]: -0.431
composite z-score [3]: -0.4
composite z-score [4]: -0.651
composite z-score [5]: 1.24
composite z-score [6]: 0.195
z-score [7]: 0.903
composite z-score (Lefty1): 1.51
composite z-score [8]: 0.428
z-score [9]: 0.687 (inactive)
composite z-score [10]: 0.04
z-score [11]: -4.47 (inactive)
z-score [12]: 0.674 (inactive)
z-score [13]: 0.236 (inactive)
z-score [14]: 0.115 (inactive)
composite z-score [15]: -0.265
composite z-score [16]: -0.0087
composite z-score (Torsin-1A (Homo sapiens) [17]): 0.96
composite z-score (Torsin-1A (Homo sapiens) [18]): -0.242
composite z-score [19]: 1.97

CCCC[C@@H]1C[C@H]1[C@@H](NC(=O)c1ccc(C(F)(F)F)cc1)c1ccc(C(=O)OC)cc1
composite z-score [1]: 1.21
composite z-score [2]: 0.411
composite z-score [3]: 0.135
composite z-score [4]: 0.366
composite z-score [5]: 1.25
composite z-score [6]: -0.115
z-score [7]: 1.19
composite z-score (Lefty1): 0.944
composite z-score [8]: 0.849
z-score [9]: 0.915 (inactive)
composite z-score [10]: 1.16
z-score [11]: -2.9 (inactive)
z-score [12]: 0.164 (inactive)
z-score [13]: 0.583 (inactive)
z-score [14]: -0.269 (inactive)
composite z-score [15]: 1.59
composite z-score [16]: -0.0092
composite z-score (Torsin-1A (Homo sapiens) [17]): 3.21
composite z-score (Torsin-1A (Homo sapiens) [18]): 3.93
composite z-score [19]: 1.91

Cc1c(-c2ccc(-c3ccc(Cl)c(Cl)c3)o2)nc(-c2ccccc2)c2c1CO[Si]2(C(C)C)C(C)C
composite z-score [1]: 0.466
composite z-score [2]: 0.168
composite z-score [3]: -0.0127
composite z-score [4]: 0.407
composite z-score [5]: -0.161
composite z-score [6]: -0.255
z-score [7]: -0.777
composite z-score (Lefty1): 0.351
composite z-score [8]: 0.284
z-score [9]: -0.056 (inactive)
composite z-score [10]: -0.0882
z-score [11]: -0.98 (inactive)
z-score [12]: 0.163 (inactive)
z-score [13]: -0.882 (inactive)
z-score [14]: 1.86 (inactive)
composite z-score [15]: -0.107
composite z-score [16]: -0.179
composite z-score (Torsin-1A (Homo sapiens) [17]): -0.455
composite z-score (Torsin-1A (Homo sapiens) [18]): -0.474
composite z-score [19]: 0.426

COC(=O)[C@@]1(Cc2ccc(F)cc2)[C@H]2c3cc(C(=O)N(C)C)n(CCn4cc([N+](=O)[O-])nc4C)c3C[C@H]2CN1C(=O)c1ccccc1
composite z-score [1]: 1.07
composite z-score [2]: 1.11
composite z-score [3]: 1.45
composite z-score [4]: 0.835
composite z-score [5]: -0.394
composite z-score [6]: -0.776
z-score [7]: 0.608
composite z-score (Lefty1): -1.07
composite z-score [8]: 0.288
z-score [9]: 0.984 (inactive)
composite z-score [10]: 0.453
z-score [11]: 0.278 (inactive)
z-score [12]: -0.0864 (inactive)
z-score [13]: -0.761 (inactive)
z-score [14]: 0.17 (inactive)
composite z-score [15]: 0.0438
composite z-score [16]: 0.234
composite z-score (Torsin-1A (Homo sapiens) [17]): -0.0611
composite z-score (Torsin-1A (Homo sapiens) [18]): 0.373
composite z-score [19]: -0.755

CC(C)[Si](C#CCCCC#N)(O[C@H](c1ccccc1)c1cn([C@H](C)c2ccccc2)nn1)C(C)C
composite z-score [1]: 0.67
composite z-score [2]: 0.893
composite z-score [3]: -0.0546
composite z-score [4]: 0.464
composite z-score [5]: 0.661
composite z-score [6]: 0.286
z-score [7]: 2.34
composite z-score (Lefty1): 0.739
composite z-score [8]: 0.0425
z-score [9]: -0.863 (inactive)
composite z-score [10]: 0.0952
z-score [11]: -1.75 (inactive)
z-score [12]: -0.0514 (inactive)
z-score [13]: -0.23 (inactive)
z-score [14]: 0.301 (inactive)
composite z-score [15]: 0.492
composite z-score [16]: 0.0183
composite z-score (Torsin-1A (Homo sapiens) [17]): 0.0529
composite z-score (Torsin-1A (Homo sapiens) [18]): 0.28
composite z-score [19]: 1.09
